Compounds without any hit were thinned out: in the full panel of roughly 79,000, 15% have a hit. Unmarked numbers belong to inactive results. Active and inactive are the calls of the source. Rule as the data show it: active = growth inhibition above about 70%; inactive = the rest.
Legend:
[1] = NCI Yeast Anticancer Drug Screen. Data for the mec2-1 strain (AID 157); details: S. cerevisiae mec2-1 strain, hits give high values
How it was run: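 Strain: mec2-1 (DNA repair/cell cycle alteration). Compound exposure, then growth measured; inhibition expressed relative to vehicle.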

[2] = NCI Yeast Anticancer Drug Screen. Data for the rad14 strain (AID 159);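 also: 0% = growth of vehicle-treated control cultures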; details: S. cerevisiae rad14 strain growth inhibition, hits give high values
How it was run: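 Screen for anticancer potential: a yeast strain altered in DNA damage repair is grown with compound, and reduced growth is quantified against vehicle controls.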

[3] = NCI Yeast Anticancer Drug Screen. Data for the sgs1 mgt1 strain (AID 161);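 also: 0% = growth of cultures given vehicle only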; details: S. cerevisiae sgs1 mgt1 strain, hits give high values
How it was run: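 Read-out: growth inhibition vs vehicle controls. Cells: mutant yeast strain deficient in DNA damage repair.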

[4] = NCI Yeast Anticancer Drug Screen. Data for the CLN2oe strain (AID 163);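 also: 0% = growth of vehicle-only control cultures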; details: S. cerevisiae CLN2oe strain, hits give high values
How it was run: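 Growth of a genetically modified yeast strain is measured after compound exposure and compared with cultures given vehicle alone.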

[5] = NCI Yeast Anticancer Drug Screen. Data for the bub3 strain (AID 167); details: S. cerevisiae bub3 mutant strain, hits give high values
How it was run: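 Screening used yeast with an engineered genetic alteration affecting cell cycle control. Compound-exposed cultures were compared with vehicle cultures, and reduced growth was taken as inhibition.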

[6] = NCI Yeast Anticancer Drug Screen. Data for the wt2 strain (AID 169);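 also: 0% = growth of vehicle-treated yeast cultures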; details: S. cerevisiae wt2 strain growth inhibition, hits give high values
How it was run: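 This strain belongs to a panel of yeast strains with defined genetic alterations in DNA damage repair or cell cycle control. Compounds are applied, and growth inhibition is measured against vehicle-treated cultures.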

[7] = NCI Yeast Anticancer Drug Screen. Data for the mlh1 strain (AID 171);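 also: 0% = growth of vehicle-treated control cultures of the same strain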; details: S. cerevisiae mlh1 strain growth inhibition, hits give high values
How it was run: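 Growth of the mutant yeast strain after compound exposure, expressed as inhibition relative to vehicle-only controls.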

[8] = NCI Yeast Anticancer Drug Screen. Data for the sgs1 strain (AID 173);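 also: 0% = growth of vehicle-only control cultures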; details: S. cerevisiae sgs1 mutant, hits give high values
How it was run: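 Growth of a yeast strain bearing a defined genetic alteration is measured after compound treatment. Inhibition is expressed relative to vehicle-only controls.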

[9] = NCI Yeast Anticancer Drug Screen. Data for the mlh1 rad18 strain (AID 175); details: S. cerevisiae mlh1 rad18 strain growth inhibition, hits give high values
How it was run: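 Read-out is yeast growth inhibition, calculated against vehicle-only controls. The compound was applied to a strain engineered with DNA damage repair alterations.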

[10] = NCI Yeast Anticancer Drug Screen. Data for the rad18 strain (AID 177); details: S. cerevisiae rad18 mutant growth inhibition, hits give high values
How it was run: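 Growth of the mutant yeast strain after compound exposure, normalised to vehicle-only cultures.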

[11] = NCI Yeast Anticancer Drug Screen. Data for the wt1 strain (AID 149);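 also: 0% = growth of vehicle-treated wt1 cultures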; details: S. cerevisiae wt1 strain (SPY 50644) growth inhibition, hits give high values
How it was run: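 Using yeast strain wt1, compound-induced growth inhibition was determined against vehicle-treated cultures.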

[12] = NCI Yeast Anticancer Drug Screen. Data for the rad50EPP+ strain (AID 151);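 also: 0% = growth of vehicle-treated control cultures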; details: S. cerevisiae rad50 mutant strain, hits give high values
How it was run: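 Compounds were applied to the rad50EPP+ yeast strain, which bears a defined DNA repair alteration, and growth inhibition was determined relative to vehicle-treated cultures.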

[13] = NCI Yeast Anticancer Drug Screen. Data for the mgt1 strain (AID 153); details: S. cerevisiae mgt1 mutant growth inhibition, hits give high values
How it was run: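 Strain: mgt1 yeast, one of a set carrying defined DNA damage repair or cell cycle control alterations. Compound-treated growth compared with vehicle.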

[14] = NCI Yeast Anticancer Drug Screen. Data for the rad50 strain (AID 155);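 also: 0% = growth of vehicle-only cultures of the same strain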; details: S. cerevisiae rad50 strain growth inhibition, hits give high values
How it was run: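 Relative growth inhibition (compound vs vehicle) was measured in yeast with a defined repair-gene alteration.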

[15] = NCI Yeast Anticancer Drug Screen. Data for the cln2 rad14 strain (AID 165);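 also: 0% = growth equal to vehicle treated cultures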; details: S. cerevisiae cln2 rad14 strain, hits give high values
How it was run: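 Compounds are applied to the cln2 rad14 yeast strain, and growth is then compared with that of vehicle-treated cultures to give inhibition.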

[16] = at 5.0 µM (retest, dose inferred, filed as 0.5)
[17] = at 50.0 µM (retest, dose inferred, filed as 5.0)

CC(C)OC(CCC#N)c1ccc(Cl)cc1 (stereo not drawn)
growth inhibition ([1]; at 100.0 µM): 7% | growth inhibition ([2]; at 1.2 µM): -22% | growth inhibition ([2]; at 3.7 µM): -26% | growth inhibition ([2]; at 11.0 µM): -12% | growth inhibition ([2]; at 33.0 µM): -6% | growth inhibition ([2]; at 100.0 µM): 1% | growth inhibition [3, 16]: 2% | growth inhibition [3, 17]: -4% | growth inhibition ([3]; at 50.0 µM): 56% | growth inhibition ([4]; at 1.2 µM): 11% | growth inhibition ([4]; at 3.7 µM): -6% | growth inhibition ([4]; at 11.0 µM): 14% | growth inhibition ([4]; at 33.0 µM): 15% | growth inhibition ([4]; at 100.0 µM): 11% | growth inhibition ([5]; at 1.2 µM): -18% | growth inhibition ([5]; at 3.7 µM): -12% | growth inhibition [5, 16]: 44% | growth inhibition ([5]; at 11.0 µM): -19% | growth inhibition ([5]; at 33.0 µM): 5% | growth inhibition [5, 17]: 45% | growth inhibition ([5]; at 50.0 µM): -1.8% | growth inhibition ([5]; at 100.0 µM): 4% | growth inhibition ([6]; at 1.2 µM): -19% | growth inhibition ([6]; at 3.7 µM): -21% | growth inhibition ([6]; at 11.0 µM): -17% | growth inhibition ([6]; at 33.0 µM): -12% | growth inhibition ([6]; at 100.0 µM): 12% | growth inhibition ([7]; at 1.2 µM): -23% | growth inhibition ([7]; at 3.7 µM): -15% | growth inhibition ([7]; at 11.0 µM): -16% | growth inhibition ([7]; at 33.0 µM): 6% | growth inhibition ([7]; at 100.0 µM): 11% | growth inhibition ([8]; at 1.2 µM): -20% | growth inhibition ([8]; at 3.7 µM): -11% | growth inhibition ([8]; at 11.0 µM): -8% | growth inhibition ([8]; at 33.0 µM): 17% | growth inhibition ([8]; at 100.0 µM): 40% | growth inhibition [9, 16]: 42% | growth inhibition [9, 17]: 100% (active) | growth inhibition ([9]; at 50.0 µM): 19.9% | growth inhibition ([10]; at 1.2 µM): -29% | growth inhibition ([10]; at 3.7 µM): -32% | growth inhibition ([10]; at 11.0 µM): -24% | growth inhibition ([10]; at 33.0 µM): -16% | growth inhibition ([10]; at 100.0 µM): 0%

CCN(CC)CCSc1c2ccccc2nc2cc(NCC(=O)Nc3ccccc3-c3ccccc3NC(=O)CNc3ccc4c(SCCN(CC)CC)c5ccccc5nc4c3)ccc12
growth inhibition ([11]; at 1.2 µM): -21% | growth inhibition ([11]; at 3.7 µM): -16% | growth inhibition ([11]; at 11.0 µM): -25% | growth inhibition ([11]; at 33.0 µM): 23% | growth inhibition ([11]; at 100.0 µM): 96% (active) | growth inhibition ([12]; at 1.2 µM): 9% | growth inhibition ([12]; at 3.7 µM): 10% | growth inhibition ([12]; at 11.0 µM): -8% | growth inhibition ([12]; at 33.0 µM): 38% | growth inhibition ([12]; at 100.0 µM): 89% (active) | growth inhibition ([13]; at 1.2 µM): 9% | growth inhibition ([13]; at 3.7 µM): 17% | growth inhibition ([13]; at 11.0 µM): 19% | growth inhibition ([13]; at 33.0 µM): 85% (active) | growth inhibition ([13]; at 100.0 µM): 97% (active) | growth inhibition ([14]; at 1.2 µM): 13% | growth inhibition ([14]; at 3.7 µM): 15% | growth inhibition [14, 16]: 23% | growth inhibition ([14]; at 11.0 µM): 15% | growth inhibition ([14]; at 33.0 µM): 75% (active) | growth inhibition [14, 17]: 96% (active) | growth inhibition ([14]; at 50.0 µM): 89.5% (active) | growth inhibition ([14]; at 100.0 µM): 95% (active) | growth inhibition ([1]; at 1.2 µM): 23% | growth inhibition ([1]; at 3.7 µM): 22% | growth inhibition [1, 16]: 20% | growth inhibition ([1]; at 11.0 µM): 16% | growth inhibition ([1]; at 33.0 µM): 91% (active) | growth inhibition [1, 17]: 98% (active) | growth inhibition ([1]; at 50.0 µM): 89.5% (active) | growth inhibition ([1]; at 100.0 µM): 97% (active) | growth inhibition ([2]; at 1.2 µM): -14% | growth inhibition ([2]; at 3.7 µM): -15% | growth inhibition ([2]; at 11.0 µM): -12% | growth inhibition ([2]; at 33.0 µM): 74% (active) | growth inhibition ([2]; at 100.0 µM): 96% (active) | growth inhibition [3, 16]: 21% | growth inhibition [3, 17]: 97% (active) | growth inhibition ([3]; at 50.0 µM): 89.2% (active) | growth inhibition ([4]; at 1.2 µM): 2% | growth inhibition ([4]; at 3.7 µM): 7% | growth inhibition ([4]; at 11.0 µM): 11% | growth inhibition ([4]; at 33.0 µM): 44% | growth inhibition ([4]; at 100.0 µM): 96% (active) | growth inhibition [15, 16]: 15% | growth inhibition [15, 17]: 13% | growth inhibition ([15]; at 50.0 µM): 41% | growth inhibition ([5]; at 1.2 µM): 36% | growth inhibition ([5]; at 3.7 µM): 30% | growth inhibition [5, 16]: 27% | growth inhibition ([5]; at 11.0 µM): 31% | growth inhibition ([5]; at 33.0 µM): 92% (active) | growth inhibition [5, 17]: 89% (active) | growth inhibition ([5]; at 50.0 µM): 90.5% (active) | growth inhibition ([5]; at 100.0 µM): 98% (active) | growth inhibition ([6]; at 1.2 µM): -5% | growth inhibition ([6]; at 3.7 µM): -3% | growth inhibition ([6]; at 11.0 µM): 2% | growth inhibition ([6]; at 33.0 µM): 48% | growth inhibition ([6]; at 100.0 µM): 96% (active) | growth inhibition ([7]; at 1.2 µM): -12% | growth inhibition ([7]; at 3.7 µM): -7% | growth inhibition ([7]; at 11.0 µM): -5% | growth inhibition ([7]; at 33.0 µM): 80% (active) | growth inhibition ([7]; at 100.0 µM): 96% (active) | growth inhibition [9, 16]: 42% | growth inhibition [9, 17]: 98% (active) | growth inhibition ([9]; at 50.0 µM): 89% (active)

Source: PubChem BioAssay (NCI)
